Measurements as given in PubChem BioAssay (Tox21).
Results filed as inconclusive are left out. The source made the active and inactive calls. Unless noted, calls follow the shape of the dose curve; as a rule, active = well fitted curve in the direction sought with a large enough effect in the repeat runs; inconclusive = weak or mixed curves; inactive = no such curve, though single readings can be large; an effect the other way counts as inactive or inconclusive.

What was measured:
[1] = qHTS RealTime-Glo MT Cell Viability Assay in HEK293 cells - 8 hour (AID 1224887); also: top concentration of the series differs between compounds; nearly all actives have a fitted effect of over 50% in size
Summary of the method: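 HEK293 cells mixed with RealTime-Glo reagents (NanoLuc plus cell-permeant prosubstrate) at 600 cells/well, preincubated 5 h at 37 C/5% CO2, then given 23 nL compound in DMSO. Nonlytic luminescence from viable cells was read at 0, 8, 16, 24, 32 and 40 h.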

[2] = A CellTox Green Cytotoxicity Assay to monitor cytotoxicity in HEK293 cells - 16 hour (AID 1224888); also: nearly all actives have a fitted effect of over 35% in size
Summary of the method: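 HEK293 cells premixed with CellTox Green dye were seeded at 600 cells/well and left 5 h at 37 C/5% CO2 before pin transfer of 23 nL compound in DMSO. Fluorescence from dye bound to dead-cell DNA was read during 40 h treatment.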

[3] = qHTS RealTime-Glo MT Cell Viability Assay in HepG2 cells - 0 hour (AID 1224889); also: nearly all actives have a fitted effect of over 50% in size
Summary of the method: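 Viability was tracked continuously by NanoLuc luminescence from prosubstrate reduced by living HepG2 cells, at successive time points over 40 h of compound exposure. Cells with reagent were preincubated 5 h at 37 °C before compound addition.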

[4] = A CellTox Green Cytotoxicity Assay to monitor cytotoxicity in HepG2 cells - 8 hour (AID 1224890); also: nearly all actives have a fitted effect of over 45% in size
Summary of the method: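 HepG2 cells were seeded together with the CellTox Green dye at 600 cells/well, left 5 h at 37 C/5% CO2, then given compounds in DMSO. Fluorescence from dye bound to dead-cell DNA was read repeatedly over 40 h of treatment at 37 C.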

[5] = qHTS assay to identify small molecule antagonists of the estrogen receptor alpha (ER-alpha) signaling pathway using the BG1 cell line in the presence of 0.1 nM 17-beta-estradiol - cell viability counter screen (AID 1259241); also: nearly all actives have a fitted effect of over 40% in size
Summary of the method: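 Following 5 days in phenol red-free medium with charcoal-stripped serum, VM7Luc4E2 cells received test compounds alongside 0.1 nM 17beta-estradiol (final) at 37C for 22 hr. Live cells were then quantified via protease-substrate fluorescence.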

[6] = qHTS assay to identify small molecule antagonists of the androgen receptor (AR) signaling pathway using the MDA cell line in the presence of 0.5 nM R1881 - cell viability counter screen (AID 1259242); also: nearly all actives have a fitted effect of over 45% in size
Summary of the method: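 MDA-kb2 cells (human breast carcinoma, stably carrying MMTV-luciferase reporter) were exposed to compounds with 0.5 nM R1881 (final) for 16 hr at 37C, 0% CO2; viability then read as live-cell protease fluorescence (CellTiter-Fluor, 30 min) in the same wells.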

[7] = target: Estrogen receptor (Homo sapiens) (UniProt P03372); experiment: qHTS assay to identify small molecule antagonists of the estrogen receptor alpha (ER-alpha) signaling pathway using the BG1 cell line in the presence of 0.1 nM 17-beta-estradiol (AID 1259244); also: nearly all actives have a fitted effect of over 50% in size
Summary of the method: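 VM7Luc4E2 cells (endogenous full-length ER-alpha, stable 4xERE-luciferase) were grown 5 days in phenol red-free medium with charcoal-stripped FBS, then exposed 22 h at 37C to compounds plus 0.1 nM (final) 17beta-estradiol; ONE-Glo luminescence read-out.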

[8] = qHTS assay to identify small molecule HDAC inhibitors (AID 1259364); also: top concentration of the series differs between compounds; nearly all actives have a fitted effect of over 45% in size
Summary of the method: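 Wild-type HCT-116 cells were plated overnight, exposed to compounds for 2 h at 37 °C, then given HDAC-Glo class I/II luminogenic reagent for 30 min at room temperature before luminescence was read.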

[9] = qHTS assay to identify small molecule phospholipidosis (PLD) inducers (AID 1259344; active = well fitted curve in the direction sought with a large enough effect; an effect the other way counts as inactive or inconclusive)
Summary of the method: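 Quantitative HTS in HepG2: compound plus LipidTOX Red dye for 24 h, paraformaldehyde fixation with Hoechst 33342, widefield high-content imaging; amiodarone as positive and DMSO as negative control.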

[10] = target: Androgen receptor (Homo sapiens) (UniProt P10275); experiment: qHTS assay to identify small molecule antagonists of the androgen receptor (AR) signaling pathway using the MDA cell line in the presence of 0.5 nM R1881 (AID 1259243); also: nearly all actives have a fitted effect of over 50% in size
Summary of the method: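 MDA-kb2 human breast carcinoma cells carrying an MMTV-luciferase reporter (AR- and GR-responsive) were plated, rested 5 hr at 37C, dosed with compounds, then stimulated with 0.5 nM R1881 (final) for 16 hr; luminescence was read after ONE-Glo.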
% is scaled to controls: 0 for no effect and ±100 for the full control effect.

Chain of Estrogen receptor (Homo sapiens) (P03372 whole entry, looked up): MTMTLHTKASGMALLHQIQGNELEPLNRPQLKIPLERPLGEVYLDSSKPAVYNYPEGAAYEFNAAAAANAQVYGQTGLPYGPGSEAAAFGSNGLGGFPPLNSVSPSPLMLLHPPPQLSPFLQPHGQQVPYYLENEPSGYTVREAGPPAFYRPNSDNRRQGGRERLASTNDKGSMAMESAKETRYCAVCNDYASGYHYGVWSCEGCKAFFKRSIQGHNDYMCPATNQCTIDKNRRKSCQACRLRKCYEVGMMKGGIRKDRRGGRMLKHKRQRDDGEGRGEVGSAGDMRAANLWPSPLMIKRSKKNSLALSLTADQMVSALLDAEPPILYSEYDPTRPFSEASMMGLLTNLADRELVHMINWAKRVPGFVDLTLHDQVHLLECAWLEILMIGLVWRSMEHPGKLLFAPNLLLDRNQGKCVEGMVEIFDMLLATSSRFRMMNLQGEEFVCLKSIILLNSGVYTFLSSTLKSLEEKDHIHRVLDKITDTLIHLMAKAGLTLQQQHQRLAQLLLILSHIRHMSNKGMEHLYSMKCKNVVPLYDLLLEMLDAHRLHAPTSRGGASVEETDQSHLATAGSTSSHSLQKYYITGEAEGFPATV
Chain of Androgen receptor (Homo sapiens) (P10275 whole entry, looked up): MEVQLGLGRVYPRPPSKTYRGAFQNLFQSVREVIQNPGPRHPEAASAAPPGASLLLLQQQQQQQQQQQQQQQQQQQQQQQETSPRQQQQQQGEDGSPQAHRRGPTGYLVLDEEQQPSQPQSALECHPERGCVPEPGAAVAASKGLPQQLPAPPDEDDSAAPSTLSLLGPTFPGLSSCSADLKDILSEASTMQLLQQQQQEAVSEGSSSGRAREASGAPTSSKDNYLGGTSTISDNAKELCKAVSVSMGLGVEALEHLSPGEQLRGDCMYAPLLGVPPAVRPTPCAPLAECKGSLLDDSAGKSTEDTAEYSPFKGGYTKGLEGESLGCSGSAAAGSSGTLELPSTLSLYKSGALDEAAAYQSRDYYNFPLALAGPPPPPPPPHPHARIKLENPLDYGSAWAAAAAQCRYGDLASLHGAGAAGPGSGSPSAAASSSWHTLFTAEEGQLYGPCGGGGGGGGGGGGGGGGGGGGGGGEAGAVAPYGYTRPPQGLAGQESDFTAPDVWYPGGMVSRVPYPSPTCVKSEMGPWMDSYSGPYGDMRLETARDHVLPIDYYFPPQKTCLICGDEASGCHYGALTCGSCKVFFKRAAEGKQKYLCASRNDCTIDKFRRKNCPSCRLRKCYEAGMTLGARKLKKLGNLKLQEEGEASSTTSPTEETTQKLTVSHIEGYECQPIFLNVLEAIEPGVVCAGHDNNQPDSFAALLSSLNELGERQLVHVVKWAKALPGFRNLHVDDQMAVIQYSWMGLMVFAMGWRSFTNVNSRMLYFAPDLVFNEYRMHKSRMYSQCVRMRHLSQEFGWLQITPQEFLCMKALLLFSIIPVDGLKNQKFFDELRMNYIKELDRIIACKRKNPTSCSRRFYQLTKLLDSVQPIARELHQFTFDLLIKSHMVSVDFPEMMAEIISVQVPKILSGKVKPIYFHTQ

Cc1cc(C)c(C)c(C)c1
inactive: outcome [1] | Potency [2] | Potency [3] | Potency [4] | outcome [5] | outcome [6] | outcome [7] | Potency [8]

CC1=C(O)C(=O)CO1
inactive: outcome [1] | Potency [2] | Potency [3] | Potency [4] | outcome [5] | outcome [6] | outcome [7] | Potency [8]

CCCCCCCCCCCCCCBr
inactive: outcome [1] | Potency [2] | Potency [3] | Potency [4] | outcome [5] | outcome [6] | outcome [7] | Potency [8]

CCCCCC(=O)CC
inactive: outcome [1] | Potency [2] | Potency [3] | Potency [4] | outcome [5] | outcome [6] | Potency [8]

COc1cc(NS(=O)(=O)c2ccc(N)cc2)ncn1
inactive: outcome [1] | Potency [2] | Potency [3] | Potency [4] | outcome [5] | outcome [6] | Potency [9] | Potency [8]

N=C(N)N1CCc2ccccc2C1
inactive: activity change, negative = cytotoxicity [1] 2.38% [at 6.97 µM] | activity change [2] -13.7% [at 6.97 µM, stronger effect = higher value] | activity change, negative = cytotoxicity [3] -7.09% [at 6.97 µM] | cytotoxicity increase [4] -13.8% [at 6.97 µM] | activity change, negative = cytotoxicity [5] 9.23% [at 8.39 µM] | viability change, negative = cytotoxic [6] -5.28% [at 8.39 µM] | Potency [9] | activity change, negative = inhibition [8] 3.09% [at 8.39 µM]

COCCCOc1cc(C[C@@H](C[C@H](N)[C@@H](O)C[C@H](C(=O)NCC(C)(C)C(N)=O)C(C)C)C(C)C)ccc1OC
inactive: outcome [1] | Potency [2] | Potency [3] | Potency [4] | outcome [5] | outcome [6] | outcome [7] | Potency [8]

CC(C)(Sc1cc(C(C)(C)C)c(O)c(C(C)(C)C)c1)Sc1cc(C(C)(C)C)c(O)c(C(C)(C)C)c1
inactive: outcome [1] | Potency [2] | Potency [3] | Potency [4] | outcome [5] | outcome [6] | Potency [8]

CC(C)(C)OC=O
inactive: outcome [1] | Potency [2] | Potency [3] | Potency [4] | outcome [6] | Potency [8]

COC(=O)c1ccc(C(=O)O)cc1
inactive: outcome [1] | Potency [2] | Potency [3] | Potency [4] | outcome [6] | outcome [7] | Potency [8]

N[C@H]1C(O)O[C@H](CO)[C@@H](O)[C@@H]1O (some centres not stated)
inactive: outcome [1] | Potency [2] | Potency [3] | outcome [5] | outcome [6] | Potency [10] | outcome [7] | Potency [9] | Potency [8]

CC[N+](C)(CC)CC
inactive: outcome [1] | Potency [2] | Potency [3] | Potency [4] | outcome [6] | Potency [8]

Cc1ccc2cccnc2c1
inactive: outcome [1] | Potency [2] | Potency [3] | outcome [5] | outcome [6] | Potency [10] | outcome [7]
